This is an account of results in PubChem BioAssay (NCI).

Structures are written as SMILES. About 83,000 compounds went through this panel and 20% of them were active in at least one assay; those are over-represented in the sample as a whole.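 48-hour exposure, single concentration, 96-well plates; percent growth endpoint where 0 means no net growth. Active: below 10.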 Unmarked numbers belong to inactive results. Activity calls are given as the source filed them.

This test has as its system TK-10 renal. Nature of the test: NCI-60 one-dose screen, 48 h (100 = growth as untreated, 0 = no growth, -100 = all killed). The note with it: 10 µM unless noted.
Regarding `Cc1cc2c(-c3nc4ccccc4n3C)c(O)c(O)cc2c(O)c1-c1c(C)cc2c(-c3nc4ccccc4n3C)c(O)c(O)cc2c1O`, the growth was 57.1%.
In the case of `COc1ccc2sc(-n3nc4nc5n(c(=O)c4c3N)-c3ccccc3Sc3ccccc3-5)nc2c1` it was 102%.
As for `CC(=O)Nc1ccc(C(=O)/C=C/c2ccc(N(C)C)cc2)cc1`, the growth was 95.4%.
For `CCCC(=O)NNc1[nH]c(-c2ccc(OC)cc2)cc1C(=O)OCC`, the growth is -16.1% (active).
In the case of `O=C(/C(Br)=C/c1ccccc1)c1ccccc1` it was 3.38% (active); in that of `C/C=C(/C)C(=O)OC1C=C(CO)C(=O)C(OC(=O)C(C)(O)C(C)Cl)C1C(C)C` (stereo not drawn), -17.4% (active).
In the case of `CC([C@H]1CC=C2C3CCC4=C[C@@H](N(C)C)CC[C@]4(C)C3CC[C@@]21C)N(C)C` (stereo partly drawn) it was 95.5%; in that of `COc1ccc(/C=C2\SC(=O)N(Cc3cc(=O)oc4ccc(OC)cc34)C2=O)cc1`, 97.8%.
On to `COc1ccc2cnc(N)c(C#Cc3cc(C(=O)Nc4ccc(CN5CCN(C)CC5)c(C(F)(F)F)c4)cnc3C)c2c1`, for which the growth is 27.4%.
As for `CCCCCCCCCCCCCCCCCC1=NCCN1CS(=O)(=O)O`, the figure is 89.4%; as for `COc1ccc(OC)c(Cn2cc3c(c2)-c2oncc2CC3)c1`, 68.9%.
In the case of `CC1Cc2cc(F)ccc2-n2cccc21` (stereo not drawn) it was 96.5%.
As for `CC/C(=N\Nc1nc2ccccc2n1C)c1ccccn1`, the figure is 33.5%; as for `O=C(CN1C(=O)NC(c2ccccc2)(c2ccccc2)C1=O)c1ccc(N2CCCC2)cc1`, 98.4%.
As to `COc1ccc(-c2nc(N)n(C(=S)Nc3ccccc3)n2)cc1`, the growth was 113%.
`C#CCCCCCCC[C@@H]1OC(=O)[C@H]([C@@H](C)CC)NC(=O)[C@H]([C@@H](C)CC)NC(=O)CC(=O)[C@@H]1C`: the growth was 117%.
In the case of `CCOC1=C(Cl)C(=O)C(OCC)=C(Cl)C1=O` it was 104%.
In the case of `Cc1ccc(CC(=O)O)c(C)c1` it was 88.3%; in that of `O=C1C(=O)c2ccccc2C(O)=C1CCCc1ccc(Oc2ccccc2)cc1`, 90.7%; in that of `CC[n+]1c(C)ccc2cc(C)ccc21`, 98.1%.
As for `COC(=O)/C(Br)=C/c1c[nH]c2ccc(Br)cc12`, the figure is 78.3%; as for `CC(=O)c1ccc2c(c1)c1ccccc1n2C`, 108%.
As for `Cc1ccc([C@@H]2C[C@H](O)Cc3ccccc3N2)s1`, the growth is 119%.
In the case of `COC(=O)/C=C/c1cc(O)c2oc(-c3ccc(O)c(O)c3)c(C(=O)OC)c2c1` it was 46.7%.
`CC1=C(C)C[C@]2(C(=O)O[C@H]3CCCC[C@@H]32)[S@](=O)C1`: the growth is 89.7%.
For `CCOC(=O)C1=NN(c2ccccc2)C2=NC(=O)/C(=C\c3cn(-c4ccccc4)nc3-c3cc4ccccc4o3)C(=O)N12`, the growth is 161%.
In the case of `COc1cc2c(cc1OC)C(Cc1cc(OC)c(OC)cc1[N+](=O)[O-])=NCC2` it was 73.4%.
In the case of `COc1ccc(-c2nc(SCC(C)C)nc(Nc3ccc([N+](=O)[O-])cc3)c2C#N)cc1` it was 73%.
As for `O=C(/C=C/c1c[nH]c2ccccc12)c1cc2ccccc2o1`, the growth was 140%.
In the case of `C/C=C(/C)C(=O)OC1C=C(CO)C(=O)C(OC(=O)C2(C)OC2C)C1C(C)C` (stereo not drawn) it was -31.8% (active); in that of `O=C(Nc1ccc(Cl)c(Cl)c1)O/N=C\c1c(Cl)ccc([N+](=O)[O-])c1Cl`, -97.2% (active); in that of `Oc1ccc(CN(Cc2ccc(C(F)(F)F)cc2)Cc2ccc(O)c3ncccc23)c2cccnc12`, 14.7%.
Turning to `COc1cc(-c2nc(/C=C3/C(=O)Nc4ccccc43)c3ccccn23)cc(OC)c1OC`, the growth was 120%.
